Cruzain inh noDet – blocks cruzain activity in detergent-free assay; P25779; purified cruzain, Z-FR-AMC fluorescence, no detergent; Potency, µM, inactives show max response, negative = inhibition, actives largely listed as inhibitors; 200,000 compounds, 2.3% hits; AID 1476;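 further: plate controls were enzyme without inhibitor for no effect and buffer without enzyme for full effect; nearly all actives have a fitted effect of over 40% in size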
Target sequence (P25779 123-467 limits assumed): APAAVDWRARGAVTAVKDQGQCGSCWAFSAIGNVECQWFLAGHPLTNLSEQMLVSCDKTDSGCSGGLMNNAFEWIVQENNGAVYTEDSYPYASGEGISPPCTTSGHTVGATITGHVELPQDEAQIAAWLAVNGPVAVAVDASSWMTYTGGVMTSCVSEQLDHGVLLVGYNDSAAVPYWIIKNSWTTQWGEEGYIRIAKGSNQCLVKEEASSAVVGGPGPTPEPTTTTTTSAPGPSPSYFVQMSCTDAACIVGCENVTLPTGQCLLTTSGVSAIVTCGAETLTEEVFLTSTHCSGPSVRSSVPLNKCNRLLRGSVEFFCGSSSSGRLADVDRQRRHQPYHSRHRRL
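Purified cruzain at 1.5 nM, pre-incubated 15 min with compound at room temperature in 100 mM sodium acetate pH 5.5, 5 mM DTT, 0.00005% Triton X-100. Reaction started with 2 uM Z-FR-AMC; AMC fluorescence increase over 60 s gives rate.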
Cruzain inh Det – cruzain (T. cruzi) inhibition with detergent; purified cruzain, Z-FR-AMC fluorescence, 0.01% Triton; Potency, µM, for inactives: max response, negative = inhibition, most hits filed as inhibitors; P25779; 200,000 compounds, 0.43% hits;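 further: plate controls were neutral wells for no effect and buffer without enzyme for full effect; nearly all actives have a fitted effect of over 40% in size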
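Cruzain (1.5 nM) preincubated 15 min at RT with compound in 100 mM sodium acetate pH 5.5, 5 mM DTT, 0.01% Triton X-100. Reaction started with 2 uM Z-FR-AMC; AMC fluorescence (ex 360/em 450 nm) change over 60 s gave rate.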
* hit, by the source's call; ? = inconclusive; ! = not confirmed by another sample. In the library only some 2.4% were active in any assay of this set; here they are far more common. The call rests on the fitted dose curve; in most records, active means well fitted curve in the direction sought with a large enough effect; inconclusive means small, poorly fitted or top-dose-only effect, or another doubt; inactive means no such curve, though single readings can be large; an effect the other way counts as inactive or inconclusive. Potency means the concentration at half of the fitted maximal effect.

SMILES	Cruzain inh noDet	Cruzain inh Det
CN(C)S(=O)(=O)c1cc(NC(=O)COC(=O)Cc2ccccc2)ccc1Cl	-10%	-7%
Cc1nc(NC(=O)c2ccccc2)sc1-c1csc(Nc2ccc(Cl)cc2Cl)n1	7.9µM*	0%
COc1cccc(Cn2cnc3c2c(=O)n(C)c(=O)n3C)c1	5%	2%
Nc1nc(SCC(=O)Nc2ccc3c(c2)CCC3)n[nH]1	-17%	-2%
Nc1c(S(=O)(=O)O)cc(S(=O)(=O)O)c2ccc(N=Nc3ccccc3)c(O)c12	-7%	0%
N#C/C(=C/c1ccc(N2CCCC2)c([N+](=O)[O-])c1)c1nc2ccccc2[nH]1	-21%	-1%
O=C(Nc1cc(F)ccc1F)C1COc2ccccc2C1 (stereo unspecified)	-1%	-2%
O=C(NNc1nc(-c2ccccc2)cs1)c1ccccc1	?	-1%
CCOc1ccc(Nc2oc(-c3ccc(COc4ccc(C)cc4)o3)nc2C#N)cc1	3.2µM*	-4%
COc1ccc(OC)c(NC(=S)N(CCc2c(C)[nH]c3ccccc23)Cc2cccs2)c1	?	1%
COc1ccc(Cn2c(CCC(=O)Nc3ccc(C)cc3C)nc3cccnc32)cc1	19%	1%
Cc1c2cnn(CC(=O)N3CCCCC3)c(=O)c2c(C)n1Cc1ccc(Cl)cc1	1%	-1%
CN(C)c1ccc([C@@H]2[C@@H]([N+](=O)[O-])[C@H]3C=Cc4ccccc4N3[C@H]2C(=O)c2ccc(Cl)cc2)cc1	7.9µM*	-5%
C[C@@H]1C(c2ccccc2)=NN(c2ccccc2)[C@H]1C(=O)N1CCOC1=O	-2%	-2%
Cc1cc(N)c2ccccc2[n+]1CCCCCCCCCC[n+]1c(C)cc(N)c2ccccc21	?	13µM*!
CCCCn1c(CCNC(=O)CC)nc2ccccc21	-7%	0%
CC(C)CCNC(=O)CN1C(=O)CCn2nc(-c3cn(C)c4ccccc34)cc21	?	-4%
O=C(Cn1nnc(-c2cccc(C(F)(F)F)c2)n1)NC(=O)NCc1ccco1	16µM*	5%
O=C(Nc1ccccc1)/C(=C/c1ccccc1)c1ccccc1	13µM*	-3%
Cc1ccc(OCCSCc2nnc(NC(=O)Nc3cccc(Cl)c3)s2)cc1	16µM*	-1%
O=C(Nc1cc(Sc2ccccn2)cc([N+](=O)[O-])c1)c1cccc(Cl)c1	?	-7%
CC1CCCCC1NC(=O)COC(=O)c1ccccc1NC(=O)c1ccco1 (stereo unspecified)	-1%	3%
COc1ccc(Nc2cc(C(=O)NCc3ccccc3OC)c3ccccc3n2)cc1	11%	-10%
COc1ccc(N=C2C(=Nc3ccc(OC)cc3)N(c3ccccc3)C(=S)N2C(=O)c2ccc(Cl)cc2)cc1	4µM*	-3%
Cc1cc(C)c(-c2cc(NC(=O)COC(=O)c3ccc(C#N)cc3)n(-c3ccccc3)n2)cc1C	16µM*	-6%
SMILES	Cruzain inh noDet	Cruzain inh Det
Cc1ccc(CNC(=O)Cn2cc3c(n2)-c2c(oc(C(=O)N4CCOCC4)c2C)CC3)cc1	6%	-3%
CC(C)C(C(=O)OCC(=O)c1cccc([N+](=O)[O-])c1)N1C(=O)[C@@H]2[C@H]3CC[C@H](C3)[C@@H]2C1=O (stereo partly specified)	?	16µM*
CC1CCCCN1S(=O)(=O)c1ccc(C(=O)Nc2ccccc2-c2nc3ccccc3[nH]2)cc1 (stereo unspecified)	?	-5%
COc1ccc(C(=O)/C=C/c2ccccc2)cc1	3%	-6%
COC(=O)c1ccc(C23CC2(C(NP(=O)(c2ccccc2)c2ccccc2)c2ccccc2)C3)cc1 (stereo unspecified)	-8%	-7%
CC1=CN2C(=N)/C(=C/c3ccc(C)o3)C(=O)N=C2S1	-11%	-9%
CCSc1nc(-c2ccc(Cl)cc2)nc2c1Cc1c(CO)cnc(C)c1O2	26%	-2%
N#Cc1ccc(-c2csc(NNC(=O)c3ccc(Br)cc3)n2)cc1	7.9µM*	-2%
COc1ccc(NS(=O)(=O)c2ccc3nc(COc4cccc5ccccc45)[nH]c3c2)cc1	32µM*	-2%
CCOc1ccc(Br)cc1S(=O)(=O)Nc1ccc(NC(=O)c2ccccc2F)cc1	25µM*	-3%
CCCCN1C(=O)/C(=C/C=C2\N(C)c3ccccc3C2(C)C)SC1=S	32µM*	-2%
O=C(COC(=O)c1cc(-c2ccc(Cl)s2)nc2ccccc12)NCc1ccco1	13%	20µM*
Cc1ccc(-c2nnc(SCC(=O)N3CCN(c4ccccc4)CC3)o2)cc1	10µM*	-1%
CCN(C(=O)CSc1nc2cc(C(=O)OC)ccc2c(=O)n1Cc1ccco1)c1cccc(C)c1	1%	-1%
c1ccc(CNc2oc(-c3ccccc3)nc2-c2ccccc2)cc1	-10%	-1%
CC1(C)C2([N+](=O)[O-])CN3CC1([N+](=O)[O-])CN(C2)C31CCCC1	-4%	6%
COc1cccc(-c2cc(C(=O)Nc3cc(C)on3)no2)c1	-5%	0%
COC(=O)c1c(-c2cccs2)csc1NC(=O)COc1ccc(C(C)C)cc1	?	-9%
N#Cc1ccc(-c2csc(NNC(=O)c3ccccc3)n2)cc1	?	1%
O=[N+]([O-])c1cc([N+](=O)[O-])c2ccccc2c1	-4%	-5%
CC(NC(=O)OCc1ccccc1)C(=O)Oc1cc2oc(=O)cc(-c3ccccc3)c2cc1Cl (stereo unspecified)	?	22µM*
CCCCCN1C(C(=O)c2ccccc2)=C(NC(C)=O)c2ccccc2S1(=O)=O	4%	-11%
CCN(CC)S(=O)(=O)c1ccc2c(c1)N(CC(=O)NCCCN1CCN(c3cc(C)ccc3C)CC1)C(=O)CO2	6%	2%
CCc1cc2c(-c3ccccc3)cc(=O)oc2c(CN2CCOCC2)c1O	4%	-6%
CC1=C(C(=O)Nc2ccccc2)C(c2ccccc2Cl)n2ncc(C(=O)Nc3cccc(C)c3)c2N1 (stereo unspecified)	20µM*	-5%
SMILES	Cruzain inh noDet	Cruzain inh Det
COc1cc(/C=C(\C#N)c2nc3ccccc3[nH]2)ccc1OC(=O)c1ccco1	-9%	-4%
COc1ccc(N(C(=O)/C=C\C(=O)Nc2ccc(Cl)cc2)C(C(=O)NCc2ccco2)c2ccc(C)cc2)cc1 (stereo unspecified)	-29%	2%
Cc1cccn2c(=O)c3cc(C(=O)NCC4CCCO4)c(=N)n(CCN4CCOCC4)c3nc12 (stereo unspecified)	-1%	-16%
COC(=O)c1sc2nc(SCc3ccccc3C#N)n(N)c(=O)c2c1C	32µM*	-8%
COc1ccc(NC(=S)NC2CCCCCC2)c(OC)c1	14%	-2%
COC(=O)c1ccccc1NC(=O)c1ccc2c(c1)CCN2S(C)(=O)=O	-3%	1%
COc1cccc(NC(=O)Cn2c(=O)n(CCCCC(=O)NCc3ccc4c(c3)OCO4)c(=O)c3ccccc32)c1	-20%	-3%
O=C(Nc1cccc(C(=O)N2CCN(c3ccc(Cl)cc3)CC2)c1)c1nsc2ccccc12	20µM*	0%
CCN1C(=O)c2c(C)nc3ccccc3c2C1=O	7%	0%
CCOC(=O)c1c(C)[nH]c(C(=O)CSc2ccc(Cl)cc2)c1C	?	4%
O=C(CCN1CCOCC1)c1ccc2c(c1)OCCO2	-14%	-23%
Cc1cc(NCCCO)n2c(nc3ccccc32)c1C#N	32µM*	-15%
N#C/C(=C\c1ccc(OC(=O)c2ccc(Cl)s2)cc1)c1nc2ccccc2[nH]1	4µM*	-25%

Screening data (PubChem BioAssay)
